About 5,900 (0.91%) of roughly 650,000 compounds were called active. Shown is part of a subset that was picked to be rich in actives. Values without a mark were called inactive. Cut-off read from the data, not from the text of the source: active = inhibition above about 50%; inactive = the rest.

For the test, the target named is Microphthalmia-associated transcription factor (Homo sapiens) (UniProt O75030). The experiment in a line: MITF inhibitors, primary screen, biochemical, AlphaScreen, human (AID 1259374).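 Note: 0% = vehicle wells with protein.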 As to conditions: AlphaScreen MITF homodimerization, bead proximity signal; at 2.6 µM; hits give high values. A general note: In Alpha technology, singlet oxygen from a donor bead excites a nearby acceptor bead.
Sequence of Microphthalmia-associated transcription factor (Homo sapiens) (O75030 whole entry, looked up): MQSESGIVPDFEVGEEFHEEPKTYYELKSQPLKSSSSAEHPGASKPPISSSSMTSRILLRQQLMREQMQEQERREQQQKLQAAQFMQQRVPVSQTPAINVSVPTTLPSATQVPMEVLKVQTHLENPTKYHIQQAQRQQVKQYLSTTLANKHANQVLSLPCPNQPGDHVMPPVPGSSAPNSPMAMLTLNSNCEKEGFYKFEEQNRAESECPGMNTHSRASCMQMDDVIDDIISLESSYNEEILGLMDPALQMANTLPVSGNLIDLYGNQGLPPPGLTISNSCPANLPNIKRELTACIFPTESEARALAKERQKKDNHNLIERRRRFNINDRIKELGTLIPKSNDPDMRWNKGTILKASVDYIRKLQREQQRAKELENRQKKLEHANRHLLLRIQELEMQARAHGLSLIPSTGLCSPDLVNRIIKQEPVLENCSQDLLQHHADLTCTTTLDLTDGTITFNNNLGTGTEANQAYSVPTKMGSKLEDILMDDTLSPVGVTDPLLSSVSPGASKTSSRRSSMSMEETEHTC
Broadly, the inhibition is the drop in the measured response relative to a control, in per cent. On to `Clc1ccc(CN2CCN(Cc3ccc(Cl)cc3)CC2)cc1`, for which the inhibition was 31.9%.
To `COc1cc(NC(=O)CCc2nc(C3=CCN(C)CC3)no2)cc(OC)c1OC` belongs 51.6% (active).
In the case of `Fc1cccc(Cl)c1CNC1CN2CCC1CC2` (configuration not stated) it was 2.47%; in that of `Cc1nn(CC(=O)N2CCC3(CC2)OCCO3)c(=O)c2cccn12`, -10.4%.
To `CCN1CCN(Cc2ccc3ccccc3c2)CC1` belongs 3.25%; to `CS(=O)(=O)c1ccc(CC(=O)N2CCN(C(c3ccccc3)c3ccccc3)CC2)cc1`, 7.6%.
In the case of `COc1cccc(CN2CCN(Cc3ccccc3F)CC2)c1`, the inhibition was 75.4% (active).
In the case of `N#CC1=C(N)Oc2c(c(=O)oc3ccccc23)C1c1ccc([N+](=O)[O-])s1` (configuration not stated) it was 2.54%; in that of `Cc1cnc2nc3c(cc2c1)CN(Cc1cccnc1)CC3`, -8.7%; in that of `CCOC(=O)C1C2NC(=S)N(c3ccc(Cl)cc3)C1(C)Oc1ccccc12` (configuration not stated), 10.8%.
To `CC(C)CN(Cc1c(O)ccc2c(=O)c(-c3ccccc3)coc12)CC(C)C` belongs -5.09%; to `CCC(C)N1CCN(Cc2ccc(SC)cc2)CC1` (configuration not stated), 65.1% (active); to `COc1ccc(CN2CCN(c3ccccc3F)CC2)c(O)c1`, 21.3%.
On to `CN1CCN(c2cc3[nH]c(=S)[nH]c3cc2F)CC1`, for which the inhibition was -8%.
In the case of `COc1ccc(CN2CCN(c3ccccc3F)CC2)c(OC)c1` it was 14%; in that of `Cc1cc(/C=C2/C(=O)NC(=O)N(Cc3ccco3)C2=O)c(C)n1-c1ccc(C(=O)O)cc1`, 80.4% (active).
To `CCc1nc2ccccc2c(=O)n1-c1ccccc1` belongs 10.7%; to `O=C1NC(=S)NC(=O)C1=Cc1ccc(-c2ccccc2)o1`, 31.6%; to `CCN1CCN(Cc2ccc(F)cc2F)CC1`, 1.97%.
With `N#CC1=C(N)Oc2c(c(=O)oc3ccccc23)C1c1ccc(OC(F)(F)F)cc1` (configuration not stated), the inhibition is 2.42%.
`Cc1nc2ccccc2c(=O)n1-c1cccc(Cl)c1`: the inhibition was 22.4%.
In the case of `Cc1cc(C=O)c(C)n1Cc1ccco1` it was 3.63%.
To `COc1ccccc1CN1CCN(Cc2ccc(Br)cc2)CC1` belongs 77.5% (active).
To `CC(C)CCn1c(=O)c(C(=O)Nc2nc3ccc(F)cc3s2)c(O)c2ccccc21` belongs 9.2%; to `CC(c1ccccc1F)n1cc(C(=O)NC2CC2)nn1` (configuration not stated), -9.15%; to `CC[C@@H](C)C(=O)O[C@H]1[C@H](O)[C@H]2[C@@H](CN3C[C@@H](C)CC[C@H]3[C@@]2(C)O)[C@@H]2C[C@]34O[C@]5(O)[C@@H](OC(=O)C(C)(O)C(C)O)CC[C@@]3(C)[C@@H]5[C@@H](OC(C)=O)[C@@H](OC(C)=O)[C@H]4[C@@]21O` (some centres not stated), 23.5%.
In the case of `C=CCN1C(=O)NC(=O)/C(=C/c2ccc3c(c2)OCO3)C1=O`, the inhibition was 11.9%.
In the case of `CCCCn1c(C)c(C(=O)OCC)c2cc(OC(=O)COc3ccccc3)c3ccccc3c21` it was -5.32%; in that of `COc1ccc(CN2CCN(C(C)C)CC2)c(OC)c1OC`, 68.1% (active); in that of `Fc1ccc(CN2CCN(c3ccccc3)CC2)cc1F`, 40.2%.
`CCn1c(C(=O)O)c(CC(=O)N2CCN(Cc3ccccc3)CC2)c2ccccc21`: the inhibition was 3.77%.
To `CC(C)N1CCN(Cc2ccccc2)CC1` belongs 41%; to `CCN1CCc2nc3ccccc3c(C(=O)O)c2C1`, 61.5% (active).
In the case of `COc1ccc(NC(=O)CN(C)CC(=O)Nc2ccc(C#N)c(Cl)c2)cc1` it was 7.15%; in that of `CCOC(=O)C1=C(N)OC2=C(C(=O)CCC2)C12C(=O)Nc1ccc(Br)cc12` (configuration not stated), -1.67%; in that of `COc1ccc(CN2CCN(CCO)CC2)c(OC)c1OC`, -8.5%.
On to `COc1cccc(CN2CCN(C(=O)COc3ccccc3)CC2)c1OC`, for which the inhibition is 43.9%.
To `COc1ccccc1CN1CCN(c2ccc(F)cc2)CC1` belongs 19.3%; to `Fc1ccccc1CN1CCN(Cc2ccccc2F)CC1`, 75.5% (active).
`Cn1ccnc1C1(O)CC2CCC(C1)N2CC(=O)N1CCc2ccccc2C1` (configuration not stated): the inhibition is 9.08%.
For the compound `COc1cc(CN2CCN(Cc3ccccc3)CC2)cc(I)c1O`, the inhibition was -2.51%.
On to `COC(NC(=O)c1ccco1)C(Cl)(Cl)Cl` (configuration not stated), for which the inhibition was 17.3%.
To `C=CCN1C(=O)/C(=C\c2cccn2-c2cccc([N+](=O)[O-])c2)C(=O)NC1=S` belongs 44.6%.
As to `CCOC(=O)C1C2NC(=S)N(CC)C1(C)Oc1ccc(Cl)cc12` (configuration not stated), the inhibition was 65.6% (active).
To `CSCCC(NC(=O)c1ccco1)C(=O)OCC(=O)Nc1ccc(C#N)c(Cl)c1` (configuration not stated) belongs 4.56%; to `CCNC(=S)N1CC2CC(C1)c1cccc(=O)n1C2` (configuration not stated), -9.28%; to `O=C1CN=C(c2ccc(Br)cc2)c2cc(Br)ccc2N1`, -2.48%.
In the case of `O=C(CN1C2CCC1CC(O)(c1ccccn1)C2)N1c2ccccc2Sc2ccccc21` (configuration not stated) it was 44.9%.
For `CN1CCC(N(C)c2ncnc3scc(-c4ccc(Cl)cc4)c23)CC1`, the inhibition is 51.4% (active).
To `CN1C(=O)C(=Cc2cn(CC(=O)NCc3ccco3)c3ccccc23)C(=O)N(C)C1=O` belongs 0.24%; to `Cc1cccc(OCC(=O)N2CCN(Cc3ccccc3)CC2)c1C`, 13%.
In the case of `C=CCN1C(=O)NC(=O)/C(=C/c2ccc(O)c(OC)c2)C1=O` it was -1.51%.
To `O=[N+]([O-])c1ccccc1C[N+]12CCC(CC1)C(O)C2` (configuration not stated) belongs 8.77%; to `CN(CC#CC1CC2CCC1C2)C1CCCCC1` (configuration not stated), -0.53%.
Take `CCCC1=C(C(=O)OC)C2(C(=O)Nc3ccccc32)C(C(=O)OCC)=C(N)O1` (configuration not stated): the inhibition was 12%.
For `CCCC1(CCC)C(=O)NC(=Nc2ccc(OC)cc2)NC1=O`, the inhibition was -6.47%.
As to `C(#CC1CC1)CN(C1CCCCC1)C1CCCCC1`, the inhibition is 83.7% (active).
To `Cc1ccc(CN2CCN(Cc3ccccc3[N+](=O)[O-])CC2)cc1` belongs 59.3% (active); to `O=[N+]([O-])c1ccc(N2CCc3ccccc3C2)c2ccncc12`, 5.66%; to `CCn1c(=O)n(CC2CS2)c2ccccc21` (configuration not stated), -0.54%.
Regarding `CCOC(=O)C1C2NC(=S)NC1(C)Oc1cc(OC)ccc12` (configuration not stated), the inhibition was 13.6%.
In the case of `COc1ccc(CN2CCN(c3ccc(C(C)=O)cc3)CC2)cc1`, the inhibition was 18.3%.

Values taken from PubChem BioAssay AID1259374 (The Scripps Research Institute Molecular Screening Center, 2018).
